Measured values as given in PubChem BioAssay (EPA / NIEHS).
Inconclusive results are not listed. Calls of active or inactive are those of the source. How the source made its calls, unless noted: active means hit-call score of the fitted dose curve at least 0.9, where 1 is the maximum; inconclusive means response in the unintended direction; inactive means score below 0.9.

How the values were obtained:
[1] = Tanguay_ZF_120hpf_BRAI_legacy: (Legacy) Oregon State University Tanguay Lab 120 Hour Post-fertilization zebrafish Assay for Brain Malformation (AID 2283641)
Method in brief: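 Tropical 5D wild-type zebrafish embryos exposed statically until 120 hpf at 28C, 0.64% DMSO final, sealed and dark. Brain malformation scored present/absent by brightfield at 120 hpf; dead embryos excluded. Trimethyltin chloride 5uM positive control.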

[2] = Tanguay_ZF_120hpf_SOMI_legacy: (Legacy) Oregon State University Tanguay Lab 120 Hour Post-fertilization zebrafish Assay for Somite Malformation (AID 2283647)
Method in brief: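 Dechorionated Tropical 5D wild-type zebrafish embryos, one per well from 6 hpf, statically exposed at 28C to 120 hpf in 0.64% DMSO; somite malformation scored present/absent by brightfield; trimethyltin 5 uM positive control; dead embryos not scored.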

[3] = Tanguay_ZF_120hpf_PFIN_legacy: (Legacy) Oregon State University Tanguay Lab 120 Hour Post-fertilization zebrafish Assay for Pectoral Fin Malformation (AID 2283648);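 further: each larva judged yes or no for fin defect by brightfield with dead larvae skipped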
Method in brief: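 Pectoral fin malformation was recorded as a binary endpoint at 120 hpf in wild-type Tropical 5D larvae, which had been dechorionated and exposed statically from 6 hpf at 28C in 0.64% DMSO. Dead embryos were excluded.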

[4] = Tanguay_ZF_120hpf_CFIN_legacy: (Legacy) Oregon State University Tanguay Lab 120 Hour Post-fertilization zebrafish Assay for Caudal Fin Malformation (AID 2283649)
Method in brief: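 Dechorionated Tropical 5D wild-type embryos, one per well from 6 hpf, static exposure to 120 hpf at 28C in 0.64% DMSO. Caudal fin malformation scored by brightfield as present/absent; not scored in dead embryos.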

[5] = Tanguay_ZF_120hpf_PIG_legacy: (Legacy) Oregon State University Tanguay Lab 120 Hour Post-fertilization zebrafish Assay for Pigmentation Malformation (AID 2283650)
Method in brief: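 Pigment malformation recorded as a binary call at 120 hpf in zebrafish (Tropical 5D) exposed singly from 6 hpf after pronase dechorionation. Static, sealed, 28C exposure, 0.64% DMSO; mortality excludes scoring; positive-direction fit against DMSO.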

[6] = Tanguay_ZF_120hpf_CIRC_legacy: (Legacy) Oregon State University Tanguay Lab 120 Hour Post-fertilization zebrafish Assay for Circulatory Malformation (AID 2283651)
Method in brief: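 Binary circulatory malformation call at 120 hpf by brightfield imaging of zebrafish larvae; chorion removed at 4 hpf, static exposure from 6 hpf in sealed dark plates at 28C, final DMSO 0.64%; non-mortality endpoints skipped if embryo died.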

[7] = Tanguay_ZF_120hpf_SWIM_legacy: (Legacy) Oregon State University Tanguay Lab 120 Hour Post-fertilization zebrafish Assay for Swim Bladder Malformation (AID 2283654);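 further: swim bladder malformation in each larva scored yes or no under brightfield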
Method in brief: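 Scoring is binary for swim bladder defects at 120 hpf, by brightfield inspection of zebrafish larvae. Embryos were exposed singly from 6 hpf after pronase dechorionation, at 28C with 0.64% DMSO; mortality excluded scoring.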

[8] = Tanguay_ZF_120hpf_PE_legacy: (Legacy) Oregon State University Tanguay Lab 120 Hour Post-fertilization zebrafish Assay for Pericardial Edema (AID 2283640);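 on AC50: potency for increased incidence of pericardial edema versus DMSO baseline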
Method in brief: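 Tropical 5D wild-type zebrafish embryos were statically exposed until 120 hpf at 28C, with 0.64% DMSO final. Pericardial edema was scored by brightfield as present or absent; endpoints were not scored in dead embryos.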

[9] = read-out: kallikrein-3 (KLK3), KLK3 (gene 354); assay: LTEA_HepaRG_KLK3: Life Technologies and Expression Analysis (LTEA) Assay for kallikrein-3 (KLK3) using HepaRG (AID 2283652; active means hit-call score of the fitted dose curve at least 0.9, where 1 is the maximum; inactive means score below 0.9); conditions: mRNA level, 48 h; actives raise or lower the signal
Experimental: LTEA_HepaRG is a cell based, multiplexed-readout assay that uses HepaRG, a human liver cell line, with measurements taken at 48 hours after chemical dosing on a 96-well plate.LTEA_HepaRG_KLK3 is one of 102 assay component(s) measured in the LTEA HepaRG cell culture assay. It is a marker of Cellular remodeling.Data from the assay component LTEA_HepaRG_KLK3 was analyzed into 1 endpoint. This assay endpoint, LTEA_HepaRG_KLK3, was analyzed with bidirectional fitting relative to DMSO as the negative control and baseline of activity. Using a type of inducible reporter, measures of mRNA induction for gain or loss-of-signal activity can be used to understand regulation of transcription factor activity. To generalize the intended target to other relatable targets, this assay endpoint is annotated to the protease intended target family, where the subfamily is Cellular remodeling.
A total of 1060 chemcials from the ToxCast library were tested in eight-point concentration-response experiments. Cell culture and cytotoxicity assays were conducted at Thermo Fisher Scientific's Custom Services facility (Madison, WI). A single lot of human HepaRG cells (Thermo Fisher Scientific, Frederick, MD) was used for the cell culture experiments. 96-well format collagen type I coated plates of human HepaRG cells were prepared using established methods. Briefly, cryopreserved HepaRG cells were thawed, plated at a density of approximately 100,000 cells/well in HepaRG Thaw, Plate, and General Purpose media (HPRG770, Thermo Fisher Scientific), and incubated for 48 hours. […] Fluidigm's 96.96 Dynamic ArrayTM (Fluidigm, Amsterdam, the Netherlands) technology was used for gene expression analyses by quantitative reverse transcription polymerase chain reaction (qRT-PCR, performed by Quintiles/Expression Analysis, Durham, NC)89. […]

[10] = read-out: solute carrier (SLC22A6), SLC22A6 (gene 9356); assay: LTEA_HepaRG_SLC22A6: Life Technologies and Expression Analysis (LTEA) Assay for solute carrier (SLC22A6) using HepaRG (AID 2283653; active means hit-call score of the fitted dose curve at least 0.9, where 1 is the maximum; inactive means score below 0.9); conditions: mRNA level, 48 h; actives raise or lower the signal
Method in brief: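 Differentiated HepaRG cells exposed 48 h in serum-free induction medium to 8 half-log concentrations, top 100 uM, in 0.5% DMSO; SLC22A6 mRNA by Fluidigm qRT-PCR normalized to ACTB, GAPDH, POLR2A, fitted bidirectionally versus DMSO.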

Measured: AC50

CN(C)C=O
inactive: [1] | [2] | [3] | [4] | [5] | [6] | [7]

C=C(C)C(=O)OCCC(F)(F)C(F)(F)C(F)(F)C(F)(F)C(F)(F)C(F)(F)F
inactive: [8] | [3] | [4] | [5] | [6] | [9] | [10] | [7]

CCC(C)(C)C1CCC(O)CC1 (stereo unspecified)
inactive: [8] | [1] | [2] | [3] | [4] | [5] | [7]

O=C(O)Cc1cc(I)c(Oc2cc(I)c(O)c(I)c2)c(I)c1
active: [1] 0.00612 µM | [5] 0.0192 µM
inactive: [2] | [3] | [4] | [6] | [7]

CCc1nn(C2CCCCC2)c2cc(C3(C#N)CCC(C(=O)O)CC3)ccc12 (stereo unspecified)
active: [8] 0.27 µM | [1] 2.71 µM | [2] 0.506 µM | [3] 0.563 µM | [4] 0.15 µM | [7] 0.419 µM
inactive: [5] | [6]

CC(C)(C)c1cccc(C(C)(C)C)c1O
inactive: [1] | [2] | [5] | [6] | [7]

c1ccc2c(c1)ccc1ccccc12
inactive: [1] | [3] | [4] | [5] | [6] | [7]

CC(C)CCCCCCOC(=O)CCCCC(=O)OCCCCCCC(C)C
inactive: [1] | [2] | [4] | [5] | [6] | [7]

COc1ccc([N+](=O)[O-])cc1N
inactive: [2] | [3] | [4] | [6] | [7]

COC(=O)CCCCC(=O)OC
inactive: [1] | [2] | [3] | [4] | [5] | [6] | [7]

CC(C)(C)c1cc(C(C)(C)C)c(O)c(C(C)(C)C)c1
inactive: [1] | [3] | [4] | [5] | [6] | [10] | [7]

CCCCCCCCCCCCc1ccccc1S(=O)(=O)O
inactive: [2] | [3] | [4] | [6] | [7]

CCCOc1sc(C(=O)N2CCC(c3cc(CN)ccc3F)CC2)c(C)c1Br
inactive: [1] | [2] | [3] | [6] | [7]

CCCCCCCCOC(=O)CCCCCCCCC(=O)OCCCCCCCC
inactive: [1] | [2] | [3] | [4] | [5] | [7]

Oc1cccc(O)c1
inactive: [1] | [2] | [5] | [6] | [7]

ClC1=C(Cl)C(Cl)(Cl)C(Cl)=C1Cl
inactive: [1] | [2] | [4] | [5] | [9] | [10]

OC1CCCCC1
inactive: [1] | [2] | [3] | [4] | [5] | [7]

COCC(C)O (stereo unspecified)
inactive: [1] | [2] | [3] | [5] | [7]

CCCOC(=O)c1ccc(O)cc1
active: [1] 41.4 µM | [2] 33.3 µM | [3] 45.8 µM | [4] 75.8 µM | [5] 49.1 µM | [6] 40.1 µM | [7] 10.6 µM

NC(=O)N(O)[C@@H]1C=C[C@H](Oc2cccc(Oc3ccc(F)cc3)c2)C1
inactive: [1] | [2] | [3] | [4] | [5] | [7]

c1ccc2c(c1)Cc1ccccc1-2
inactive: [1] | [2] | [4] | [5] | [7]

O=c1c(-c2ccc(O)cc2)coc2cc(O)ccc12
inactive: [2] | [3] | [5] | [6] | [7]

CCCCCCCCCCCCN1CCCC1=O
active: [4] 41 µM
inactive: [1] | [2] | [3] | [5] | [6] | [7]

CCN(CC)CCNc1ccc(CNC=O)c2sc3ccc(OC)cc3c(=O)c12
inactive: [1] | [2] | [4] | [5] | [6] | [7]

CCCCC(CC)COC(=O)CCCCC(=O)OCc1ccccc1 (stereo unspecified)
inactive: [1] | [2] | [3] | [4] | [6] | [7]

C[C@@H]1C[C@H]2[C@@H]3CCC4=CC(=O)C=C[C@]4(C)[C@@]3(F)[C@@H](O)C[C@]2(C)[C@@]1(O)C(=O)COP(=O)(O)O
inactive: [1] | [2] | [3] | [4] | [5] | [6] | [7]

CCCCOCCO
inactive: [1] | [2] | [3] | [4] | [5] | [6] | [7]

OCCC(F)(F)C(F)(F)C(F)(F)C(F)(F)C(F)(F)C(F)(F)C(F)(F)C(F)(F)F
inactive: [1] | [2] | [3] | [4] | [5] | [6] | [7]

CCCCCCC(=O)O
inactive: [1] | [2] | [3] | [4] | [5] | [6] | [7]
